According to PubChem BioAssay:
Where “and” joins values, the source holds several entries; their conditions need not be identical. Equal values may be shown once. Results filed as inconclusive are left out. Calls of active or inactive are those of the source.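 Rule for the calls, unless noted: active = normalized viability below 100% at a tested concentration; inactive = the rest.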

Tests used:
[1] = drug combination growth inhibition, ovarian cancer – cell-based, oncology-focused library, rucaparib conditional, profiling panel (AID 1508598); conditions: patient-derived ovarian cancer cells, CellTiter-Glo viability, 144 h, stronger effect = lower value
[2] = P. berghei load reduction in hepatocytes – cell-based, HepG2, luciferase luminescence, HepG2 viability, primary screen (AID 624349; in the data active = parasite load remaining mostly below about 12%, no sharp cut-off; inactive = mostly above about 10%;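 note: 100% = mean of DMSO negative control wells on the same plate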); conditions: P. berghei liver stage in HepG2, luciferase luminescence, concentration not given here; parasite load remaining: stronger effect = lower value; viability: measured here: HepG2 viability without parasites
[3] = test system: Hepatitis C virus NS3 helicase; assay: blockers of NS3h binding to ssDNA – biochemical, fluorescence polarization, LOPAC1280 library, primary screen (AID 687035; in the data active = inhibition above about 37%); conditions: Purified HCV NS3 helicase, Cy5-dT15 ssDNA binding fluorescence polarization; stronger effect = higher value; concentration not given here
[4] = compounds altering Cy5-DNA-NS3h complex signal – biochemical, LOPAC1280, artefact control for HCV NS3 helicase inhibitor project (AID 687037; call rule not given here); conditions: Cy5-DNA-NS3h complex fluorescence interference counterscreen
[5] = Wnt pathway potentiators raising nuclear beta-catenin – imaging, WNT3A-conditioned medium, mouse C2C12, NPC library, primary screen (AID 1117326; in the data active = nuclear beta-catenin stimulation mostly above about 4.2%, no sharp cut-off; inactive = mostly below about 10%); conditions: stronger effect = higher value
[6] = stimulators of insulin release from INS-1E, primary screen, cell-based, 5 mM glucose, NPC library (AID 1117329;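 active = compound raises insulin release from rat beta cells at 5 mM glucose, no numeric limit stated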); conditions: rat INS-1E insulin secretion, at 10 µM, stronger effect = higher value
[7] = growth inhibition of GSK3B-pretreated HCT116 cells – cell-based, CellTiter-Glo, 0.2 to 20 µM (AID 1117336;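 active = compounds lowering colon cancer cell viability after pretreatment blocking the GSK3B kinase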); conditions: HCT116 viability after GSK3B inhibitor, at 20 µM, stronger effect = higher value
[8] = inhibition of endothelial tube formation, primary screen, imaging, VEGF stimulated, CD31 staining, tube area, NPC library (AID 1117340;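 active = compound that reduces growth-factor-driven endothelial tube area in a mixed cell culture, no cutoff stated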); conditions: VEGF-stimulated ADSC/ECFC co-culture, at 10 µM, stronger effect = higher value
[9] = GLP1 release stimulators, primary, NCI-H716, NPC library (AID 1117341;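 active = compound raises GLP1 secretion from the human gut endocrine cells, with no numeric limit stated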); conditions: NCI-H716 cells, at 10 µM, stronger effect = higher value
[10] = HCT116 colon cancer cell growth inhibition, primary screen, CellTiter-Glo luminescence, NPC library (AID 1117342;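 active = compounds that lower survival of HCT116 colon cancer cells in the luminescence readout, no numeric limit stated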); conditions: at 20 µM (top of the series)
[11] = reduced SW480 viability measured with CellTiter-Glo, NPC library, primary (AID 1117343;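 active = compounds that lower viability of the colon cancer cells in the luminescence readout, with no numeric limit stated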); conditions: CellTiter-Glo luminescence; at 20 µM (top of the series) unless noted
[12] = NPC library primary testing for decreased DLD-1 cell viability via CellTiter-Glo (AID 1117346;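 active = compounds that lower survival of DLD-1 colon cancer cells in the luminescence readout, no cutoff given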); conditions: DLD-1 viability, CellTiter-Glo luminescence; at 20 µM (top of the series)
[13] = viability loss with induced miR-34 in A549 – imaging, A549 dox-inducible miR-34, nuclei and caspase counts, primary screen (AID 1347080;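 active = compounds whose cell count with miR-34 switched on is under 0.7 times the count with it off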); conditions: A549 miR-34 inducible, Hoechst nuclei count, 48 h
[14] = blockers of cellular phospholipid synthesis – cell-based, LOPAC library, screen 4, primary screen (AID 1347384; call rule not given here); conditions: animal cells, phospholipid biosynthesis inhibition screen; at 10 µM
[15] = MELAS cybrid and Rieske KO viability enhancers – cell-based, MELAS cybrids, Rieske KO mouse fibroblasts, CellTiter-Glo, primary screen (AID 1508586;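 active = mean z-score across replicates of 1.96 or higher in either the MELAS or the Rieske mutant cell line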;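 note: z relative to plate mean and SD of compound and empty wells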); conditions: low glucose
[16] = galactose survival enhancers in mitochondrial complex I cybrids – cell-based, galactose medium, ATP luminescence, primary screen (AID 1645843;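 active = z-score of at least 1.8 in each of two replicates, scored against plate mean and spread of sample wells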;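 note: positive z means more ATP and so rescue of galactose-driven cybrid death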); conditions: complex I mutant cybrid cells, 72 h, stronger effect = higher value
[17] = viability loss in pontine glioma line – cell-based, JHH-DIPG-1, MIPE4.0, CellTiter-Glo, qHTS, dose response (AID 1347062; cut-off not given, nearly all actives have AC50 up to about 27 µM;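 for AC50: cells exposed to compound for two days before readout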); conditions: JHH-DIPG-1 viability, CellTiter-Glo ATP luminescence
[18] = viability loss in pontine glioma line – cell-based, SU-DIPG-IV, MIPE4.0, CellTiter-Glo, qHTS, dose response (AID 1347063; cut-off not given, nearly all actives have AC50 up to about 30 µM;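 note: compound exposure lasted 48 hours before the viability readout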); conditions: CellTiter-Glo ATP luminescence
[19] = molecular target: NAD(+) hydrolase SARM1 (Homo sapiens) (UniProt Q6SZW1); assay: blocking NAD cleavage by SARM1 SAM-TIR – cell lysate, NAD-Glo luminescence (AID 1508614;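 active = compound whose remaining NAD level is above about 45 nM, limit read from the data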;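 note: higher remaining NAD means stronger inhibition of SARM1 NADase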); conditions: SAM-TIR HEK293T lysate NADase, at 1 µM, stronger effect = higher value
[20] = at 0.000305 µM, OCI-C5x cells, with rucaparib 10 µM, 100% = cells with rucaparib alone
[21] = at 0.000305 µM, OCI-C5x cells, without rucaparib
[22] = at 0.000305 µM, OCI-P5x cells, with rucaparib 20 µM, 100% = cells with rucaparib alone
[23] = at 0.000305 µM, OCI-P5x cells, without rucaparib
[24] = at 0.00122 µM, OCI-C5x cells, with rucaparib 10 µM, 100% = cells with rucaparib alone
[25] = at 0.00122 µM, OCI-C5x cells, without rucaparib
[26] = at 0.00122 µM, OCI-P5x cells, with rucaparib 20 µM, 100% = cells with rucaparib alone
[27] = at 0.00122 µM, OCI-P5x cells, without rucaparib
[28] = at 0.00488 µM, OCI-C5x cells, with rucaparib 10 µM, 100% = cells with rucaparib alone
[29] = at 0.00488 µM, OCI-C5x cells, without rucaparib
[30] = at 0.00488 µM, OCI-P5x cells, with rucaparib 20 µM, 100% = cells with rucaparib alone
[31] = at 0.00488 µM, OCI-P5x cells, without rucaparib
[32] = at 0.0195 µM, OCI-C5x cells, with rucaparib 10 µM, 100% = cells with rucaparib alone
[33] = at 0.0195 µM, OCI-C5x cells, without rucaparib
[34] = at 0.0195 µM, OCI-P5x cells, with rucaparib 20 µM, 100% = cells with rucaparib alone
[35] = at 0.0195 µM, OCI-P5x cells, without rucaparib
[36] = at 0.0781 µM, OCI-C5x cells, with rucaparib 10 µM, 100% = cells with rucaparib alone
[37] = at 0.0781 µM, OCI-C5x cells, without rucaparib
[38] = at 0.0781 µM, OCI-P5x cells, with rucaparib 20 µM, 100% = cells with rucaparib alone
[39] = at 0.0781 µM, OCI-P5x cells, without rucaparib
[40] = at 0.313 µM, OCI-C5x cells, with rucaparib 10 µM, 100% = cells with rucaparib alone
[41] = at 0.313 µM, OCI-C5x cells, without rucaparib
[42] = at 0.313 µM, OCI-P5x cells, with rucaparib 20 µM, 100% = cells with rucaparib alone
[43] = at 0.313 µM, OCI-P5x cells, without rucaparib
[44] = at 1.25 µM, OCI-C5x cells, with rucaparib 10 µM, 100% = cells with rucaparib alone
[45] = at 1.25 µM, OCI-C5x cells, without rucaparib
[46] = at 1.25 µM, OCI-P5x cells, with rucaparib 20 µM, 100% = cells with rucaparib alone
[47] = at 1.25 µM, OCI-P5x cells, without rucaparib
[48] = at 5 µM, OCI-C5x cells, with rucaparib 10 µM, 100% = cells with rucaparib alone
[49] = at 5 µM, OCI-C5x cells, without rucaparib
[50] = at 5 µM, OCI-P5x cells, with rucaparib 20 µM, 100% = cells with rucaparib alone
[51] = at 5 µM, OCI-P5x cells, without rucaparib
[52] = stronger effect = lower value, cell number ratio, induced over uninduced
[53] = measured here: relative caspase fold change +Dox/-Dox
[54] = measured here: total cells with miR-34 induction, stronger effect = lower value
[55] = measured here: total cells without miR-34 induction
[56] = MELAS cybrid survival, CellTiter-Glo 48 h, stronger effect = higher value
[57] = Rieske KO mouse fibroblast survival, CellTiter-Glo 72 h

Chain of NAD(+) hydrolase SARM1 (Homo sapiens) (Q6SZW1 whole entry, looked up): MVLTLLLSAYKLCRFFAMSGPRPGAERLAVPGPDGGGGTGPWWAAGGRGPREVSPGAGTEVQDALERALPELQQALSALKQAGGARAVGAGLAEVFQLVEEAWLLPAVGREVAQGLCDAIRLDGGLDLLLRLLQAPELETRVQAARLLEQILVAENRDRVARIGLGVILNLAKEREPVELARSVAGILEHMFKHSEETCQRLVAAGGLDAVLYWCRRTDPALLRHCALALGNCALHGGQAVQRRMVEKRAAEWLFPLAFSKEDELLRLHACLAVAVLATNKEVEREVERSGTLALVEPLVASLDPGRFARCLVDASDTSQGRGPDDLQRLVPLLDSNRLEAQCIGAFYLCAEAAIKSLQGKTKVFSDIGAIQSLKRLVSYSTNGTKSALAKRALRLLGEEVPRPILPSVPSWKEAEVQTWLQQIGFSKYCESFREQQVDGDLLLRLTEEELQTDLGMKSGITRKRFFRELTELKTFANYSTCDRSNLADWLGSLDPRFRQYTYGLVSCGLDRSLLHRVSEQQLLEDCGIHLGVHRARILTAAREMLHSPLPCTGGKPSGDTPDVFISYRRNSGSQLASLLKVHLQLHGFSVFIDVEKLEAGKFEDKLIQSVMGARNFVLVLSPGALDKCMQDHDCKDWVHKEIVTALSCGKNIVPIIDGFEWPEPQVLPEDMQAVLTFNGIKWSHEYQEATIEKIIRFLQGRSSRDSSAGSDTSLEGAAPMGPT

Cc1ccc(Nc2nccc(N(C)c3ccc4c(C)n(C)nc4c3)n2)cc1S(N)(=O)=O
active: viability [1, 20] 96.4% | viability [1, 21] 95.3% | viability [1, 22] 99% | viability [1, 27] 99.5% | viability [1, 29] 98.4% | viability [1, 31] 99.3% | viability [1, 32] 98.1% | viability [1, 34] 97.8% | viability [1, 35] 98.3% | viability [1, 38] 97.9% | viability [1, 39] 95.6% | viability [1, 41] 95.9% | viability [1, 43] 90.2% | viability [1, 45] 96.9% | viability [1, 46] 87.9% | viability [1, 47] 91.3% | viability [1, 50] 86% | viability [1, 51] 86%
inactive: viability [1, 23] 100% | viability [1, 24] 104% | viability [1, 25] 106% | viability [1, 26] 105% | viability [1, 28] 104% | viability [1, 30] 100% | viability [1, 33] 100% | viability [1, 36] 103% | viability [1, 37] 102% | viability [1, 40] 109% | viability [1, 42] 100% | viability [1, 44] 108% | viability [1, 48] 112% | viability [1, 49] 115%

CNC(=O)c1ccccc1Sc1ccc2c(/C=C/c3ccccn3)n[nH]c2c1
inactive: viability [1, 20] 107% | viability [1, 21] 114% | viability [1, 22] 106% | viability [1, 24] 116% | viability [1, 25] 110% | viability [1, 26] 112% | viability [1, 28] 109% | viability [1, 29] 110% | viability [1, 30] 106% | viability [1, 32] 114% | viability [1, 33] 103% | viability [1, 34] 108% | viability [1, 36] 118% | viability [1, 38] 126% | viability [1, 40] 110% | viability [1, 42] 101% | viability [1, 44] 112% | viability [1, 45] 105% | viability [1, 48] 110% | viability [1, 50] 107%
active: viability [1, 23] 95.9% | viability [1, 27] 93.6% | viability [1, 31] 98% | viability [1, 35] 94.2% | viability [1, 37] 98.3% | viability [1, 39] 96.6% | viability [1, 41] 97.7% | viability [1, 43] 87.8% | viability [1, 46] 95.4% | viability [1, 47] 85.8% | viability [1, 49] 93.2% | viability [1, 51] 83%

CC1=C(C)C(=O)C(CCCCC#CCCCC#CCO)=C(C)C1=O
inactive: parasite load remaining [2] 55.8% | inhibition [3] -2% | fluorescence ratio (interference) [4] 1 | nuclear beta-catenin stimulation ([5]; at 10 µM) 2.7% | insulin secretion stimulation [6] 2.7% | tube area decrease [8] 16% | GLP1 secretion stimulation [9] 5% | fold change [13, 52] 1.02 and 0.926 and 0.838 | outcome [14] | z-score [15, 56] 0.195 | z-score [16] -1.52 and -1.61
7960 and 3280 and 9410: cell count [13, 55]
216%: viability [2]
8160 and 3040 and 7890: cell count [13, 54]
1.5 and 0.952 and 1.53: fold change [13, 53]
active: viability decrease [7] 96% | inhibition of viability [10] 87.4% | viability decrease (inhibition) [11] 126% | viability decrease (inhibition) [12] 54.6%
-0.7%: nuclear beta-catenin stimulation ([5]; stimulation, at 2 µM)
-1.24: z-score [15, 57]

C#Cc1cccc(Nc2ncnc3cc(OCCOC)c(OCCOC)cc23)c1
5640: cell count [13, 55]
2.01 (active) and 0.197: z-score [15, 56]
inactive: parasite load remaining [2] 380% | nuclear beta-catenin stimulation ([5]; at 10 µM) 1.3% | insulin secretion stimulation [6] 1.8% | tube area decrease [8] -49.7% | GLP1 secretion stimulation [9] 1.7% | viability decrease (inhibition) [11] 34.2% | fold change [13, 52] 0.807 | viability [1, 20] 108% | viability [1, 21] 109% | viability [1, 22] 121% | viability [1, 24] 105% | viability [1, 25] 109% | viability [1, 26] 142% | viability [1, 28] 109% | viability [1, 29] 104% | viability [1, 30] 111% | viability [1, 31] 101% | viability [1, 32] 105% | viability [1, 33] 101% | viability [1, 34] 122% | viability [1, 36] 102% | viability [1, 37] 106% | viability [1, 38] 135% | viability [1, 40] 101% | viability [1, 41] 104% | viability [1, 42] 109% | viability [1, 46] 101% | z-score [16] 1.06
active: viability decrease [7] 72.1% | inhibition of viability [10] 59.4% | viability decrease (inhibition) [12] 83.4% | AC50 [17] 7.43 µM | AC50 [18] 7.43 µM | viability [1, 23] 93.6% | viability [1, 27] 96.4% | viability [1, 35] 97.9% | viability [1, 39] 99% | viability [1, 43] 91.2% | viability [1, 44] 76% | viability [1, 45] 91.8% | viability [1, 47] 83% | viability [1, 48] 39.7% | viability [1, 49] 62.2% | viability [1, 50] 76.9% | viability [1, 51] 66.3%
1.12: fold change [13, 53]
4550: cell count [13, 54]
-0.563 and 2.07: z-score [15, 57]
168%: viability [2]
-0.8%: nuclear beta-catenin stimulation ([5]; stimulation, at 2 µM)

O=C(OC1C[C@H]2CC[C@@H](C1)[N+]21CCCC1)C(O)(c1ccccc1)c1ccccc1 (stereo not given in full)
-2%: nuclear beta-catenin stimulation ([5]; stimulation, at 2 µM)
inactive: nuclear beta-catenin stimulation ([5]; at 10 µM) -1.3% | insulin secretion stimulation [6] 1.3% | viability decrease [7] -50.2% | tube area decrease [8] 10.7% | GLP1 secretion stimulation [9] -3.1% | inhibition of viability [10] 7.13% | viability decrease (inhibition) [11] -11.6% | viability decrease (inhibition) [12] -9.1% | outcome [17] | outcome [18] | fold change [13, 52] 1.02 | z-score [15, 56] -0.39 | remaining NAD [19] 10 nM
0.872: fold change [13, 53]
0.689: z-score [15, 57]
10200: cell count [13, 55]
10400: cell count [13, 54]
